± gives the standard deviation of the averaged measurements. The full ranking holds about 25,000 sequences; the median of “ln(normalized median fluorescence intensity)” is about 8.9, and the highest 2% start at about 10. For the sample, the highest values were picked, then their nearest neighbours and some sequences at random.
Each sequence was assayed on PfAP2-LT AP2 domain (GST-tagged) (assay: gcPBM binding intensity (ln(normalized median fluorescence intensity)); higher = stronger DNA binding).
In short: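 An Agilent 4 × 180k array of primer-extended double-stranded 36-bp intergenic genomic probes, with negative controls, was incubated for 1 h with GST-tagged P. falciparum DNA-binding domains expressed in E. coli. Alexa488 anti-GST antibody detected bound protein, scanned at 488 nm. Binding intensity is the highest Masliner-normalised natural-log median intensity across replicate spots of either probe orientation.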

Sequence	gcPBM binding intensity (ln)
CGTTTATTAAACTTGACACACACACCCCCACATATA [CACACA_site8151]	9.975 ± 0.064
TACATAAATTAAAACACACACACACTAATAAAAAAA [CACACA_site8712]	9.85 ± 0.18
ATGAAAAAAAAAAAAAAAAAAAAAAAAAAAAAAATA [CACACA_negctrl_site1083]	8.37 ± 0.55
TAATTATATAAATACACACACATACACCCAAATAAA [CACACA_site5819]	9.8 ± 0.2
TAAATTAAAAAACACACACACAAAAAAAAAAAAAAA [CACACA_site2263]	9.41 ± 0.51
TAATATTTCGCACTGTGTACTGAAATATTTATATCG [XGTACX_site516]	8.76 ± 0.36
AAAATACACAGACACACACACATATAAATAAATATT [CACACA_site7871]	9.79 ± 0.19
ACTTTTTTTTTGTGTGTGCACTCGATTATATACATA [GTGCAC_site9846]	9.57 ± 0.46
TATGTAACCTGTTTTACACACCCCCACCCCCCTCTT [CACACA_site319]	10.09 ± 0.05
TTAAAAAAAAAACACACACACATACACATATATATA [CACACA_site3299]	9.91 ± 0.2
GTAAATACACATATGTGTACATATATATATATATAT [XGTACX_site3696]	9.67 ± 0.31
GTATGTATGTATGTATGTACGTATGTATGTATATAT [XGTACX_site3369]	9.2 ± 0.36
CATACACCCATACATACACACATACATACACCCATA [CACACA_site5124]	9.56 ± 0.31
GTTATATGTTATATATATATATATATATATATATAT [TGCATGCA_negctrl_site428]	9.51 ± 0.27
TTAAAAAATCACAACACACACACACGCAAAAAAAAA [CACACA_site6793]	10.1 ± 0.21
TGGGAATAAAAACACACACACACACCGATATATATA [CACACA_site5875]	10.1 ± 0.41
AATACACGCAGACACACACACAAAAAAAAAAAAAAA [CACACA_site6384]	9.53 ± 0.61
TGTATGTCTTTATTTTGTACACAATATAAAAAATTA [XGTACX_site5441]	8.51 ± 0.38
TAAAAAGAAATGTAAAGTACAAATTTGAATAACATG [XGTACX_site7981]	8.88 ± 0.52
TTATATATAAATGTGTGTACTTATAAAATAATCATT [XGTACX_site5370]	8.78 ± 0.43
GGAAAAAATATATGCACACCCCCCAAAAAAAAAAAA [CACACA_site2222]	10.5 ± 0.13
ATTAAACATACATATACACACACACCCACCCACCCA [CACACA_site8057]	10.22 ± 0.071

Sequence	gcPBM binding intensity (ln)
CCCACAGACGGACACACACACACACCGACACATATA [CACACA_site4356]	10 ± 0.26
AAAAGTTATAGACACACACACATATAAATATAGATT [CACACA_site6617]	9.57 ± 0.3
CTGATATATAGATGTAGTACATAAAAATGACGAATT [XGTACX_site5612]	8.99 ± 0.47
ATGTTCTTTAAAACCACACACCCCCCAACCCCCCTC [CACACA_site2373]	10.1 ± 0.13
CAAAGACACAAACACACACACACATACATACATACA [CACACA_site453]	10.3 ± 0.42
AATAAAGGAGCCTATGAACACACACCGGTACATATA [CACACA_site9352]	9.33 ± 0.51
AAAAAACACCCATACACACACACACCGATATATATA [CACACA_site5808]	10.2 ± 0.24
ATTTTTTTTTTTTTTTTGGGGGGGTATACTTTTAAA [CACACA_negctrl_site1020]	10.6 ± 0.2
ATTCTACACAGACATACACACATATATATATATATA [CACACA_site5826]	9.835 ± 0.078
GTTAATTATTAAATTTGTACTCATATATATTATATA [XGTACX_site6862]	8.71 ± 0.53
TATTGCCCTGGACACACACACATATATATATATATA [CACACA_site5389]	10.2 ± 0.064
TGTATATATTTGTGCACACCAAAGTTTGATTTTATT [CACACA_site1860]	9.3 ± 0.42
TTCGTCTTTTTTCTCACACACCCTTTTTATTAAAAG [CACACA_site7225]	9.05 ± 0.6
TTTGTAAAACTATATTGTACTTTTATATATCTACAA [XGTACX_site5507]	8.56 ± 0.47
ATATGTTAAATTATTCGTACGTAAAAAAAAATGGAT [XGTACX_site3465]	8.81 ± 0.37
TCATAGTAGAAACACACACACACACCCATATATATA [CACACA_site1737]	10.1 ± 0.23
ACACATAAATGTATATATATATAAATATATGTATGT [CACACA_negctrl_site1532]	9.12 ± 0.33
ATATTAGTCGAATGATGTACACACATACAAAACATT [XGTACX_site8613]	9.28 ± 0.45
TTTATATAAATCAAATGTACATATTCCAAATATATA [XGTACX_site8515]	8.45 ± 0.34
CAAATACAGAAACACACACACATATACATATATATA [CACACA_site3498]	9.77 ± 0.19
GAATATTAAACAAACACACACACATATATTTATATA [CACACA_site7563]	9.73 ± 0.27
TAAATAAGCACATACACACATACATACATACATAAA [CACACA_site4017]	9.44 ± 0.38

Sequence	gcPBM binding intensity (ln)
AAAAAATTCATATATACACACACGCACATATATATA [CACACA_site4226]	9.53 ± 0.13
TAAAAGGGGATATATGAACACACAAAAAAAAAATAT [CACACA_site8940]	9.04 ± 0.64
ACAAGACAGATATATACACACATACATACATACATA [CACACA_site7472]	9.43 ± 0.37
ATATTTTGTTATGTAGATGTTGGTAGGAATTTTGGT [CACACA_negctrl_site1104]	8.83 ± 0.4
CACTAAAATGGACACACACACACACCGATATATATA [CACACA_site6139]	10.1 ± 0.23
AACAATCAAATAGACACACACACACCCAAACATAAA [CACACA_site2757]	10.1 ± 0.11
GGCATACACAGACACACACACACACCCACATATATA [CACACA_site591]	10.2 ± 0.28
AGGAAAAAAGAAAAAACACACATAAATATATATATA [CACACA_site3085]	9.11 ± 0.38
TTTAATCATATGTTATATAATAAGCCCCCCCCCCAA [CACACA_negctrl_site486]	10.2 ± 0.17
CACATATATACACATACACACACACCCATACACCCA [CACACA_site8505]	10.1 ± 0.25
TAATTATGTACTATTATACACACGTTTAATTGTAAA [CACACA_site206]	8.74 ± 0.42
AGAAAGAAAGAATACACACACACATATATATATATC [CACACA_site3744]	9.95 ± 0.3
TGTAAATTTGGCATCACACATAAATAAACATATAAA [CACACA_site4497]	8.77 ± 0.45
TTTTCTATATAGTGTTGTACATTATTGTGTAAAAAT [XGTACX_site3223]	8.7 ± 0.46
TTATTTATAAATATTAATTTTTTTTTTTTTTTTTTT [XGTACX_negctrl_site105]	8.01 ± 0.5
AATATCAATGATGTTACATGCAAGAGAATCCACAAA [TGCATGCA_site678]	8.96 ± 0.42
AAAAAAAGATTATACACACACATATATAAACATACA [CACACA_site4553]	9.54 ± 0.3
TATATACATATATGTACACACATTACAGATGTACAT [CACACA_site966]	9.21 ± 0.38
TATATATATATATATTGTACACATACATGTAGTTTT [XGTACX_site4848]	9.48 ± 0.49
CATACTCACCAACACACACACACACCCATATAGAAT [CACACA_site592]	10.2 ± 0.28
TTAAAGCACCCATGCACACACACAAGGGAAAAGAAA [CACACA_site4289]	9.49 ± 0.4
TTTAAATACAGACATACACACATACACGCACATATA [CACACA_site6400]	9.49 ± 0.37

Sequence	gcPBM binding intensity (ln)
ATAGTATACAGACACACACACACACGGATATAAATA [CACACA_site6914]	10.1 ± 0.36
CATATACTCGGACACACACACACACCGACAAAAAAA [CACACA_site4433]	10.1 ± 0.41
GCACACACAAAAAAAGCATGCATACTAGCTATTTTT [TGCATGCA_site18]	9.37 ± 0.42
CATATAATTATTTTCACACATATAACTACATCTATA [CACACA_site5915]	8.82 ± 0.43
AAGCTTTCATAAAGATGTACTTTTTAAAAATAATCT [XGTACX_site5725]	8.28 ± 0.3
AATACACGCAAACACACACACACACCCACATATATA [CACACA_site638]	10.3 ± 0.14
ATATATAAAATTATATGTACATATATAATATATATA [XGTACX_site529]	8.77 ± 0.39
AAAAAAAATAAACACACACACATACCCATAAATATA [CACACA_site5980]	10 ± 0.13
AAAAGGAACAGACACACACACATATATATATATATA [CACACA_site3587]	10.3 ± 0.29
AAAATACACGCATACACACACACACCGACACATATA [CACACA_site4523]	10.4 ± 0.28
AATGTGTAGACACGCACACACAAAAAAATATTTATA [CACACA_site7384]	9.59 ± 0.36
AGAAGCATACATCAAGCACACACACCCACACCCACA [CACACA_site8014]	10 ± 0.37
TAAAAGGAGACATATACACACATATATATATATATA [CACACA_site5539]	10 ± 0.23
ATATATATATATGTTAGTACTTATATTGAAATGGTA [XGTACX_site1406]	9.05 ± 0.042
TATATATATATATATACACACATACAGATATATATT [CACACA_site4629]	9.5 ± 0.38
AATAATAACAAATGAACACACATATATATGAGCAAA [CACACA_site2121]	9.13 ± 0.41
GATGAATAAATCAAAGCACACATACACCCACATATA [CACACA_site7986]	9.67 ± 0.13
AACTTTTAGAAGAACACACACATATAGATTATGACC [CACACA_site6256]	9.24 ± 0.33
TAAACAGACATATAAACACACATATAAACCGACATA [CACACA_site2478]	9.4 ± 0.48
AACAAATACAGACACACACACACACCCAAAAAAAAA [CACACA_site515]	10.2 ± 0.26
ATATAAAGAAAAGGAACACACAAATATATATATATA [CACACA_site463]	9.56 ± 0.25
TGAACAGACGAGCACACACACACATATATATATATA [CACACA_site1019]	10.3 ± 0.2
